SNCA expr inhib = reduces expression of the alpha-synuclein gene | HEK-293 SNCA-luciferase knock-in, luminescence, 24 h | Potency, µM (top dose mostly 57.2 µM), without a hit: at the top dose activity change, negative = inhibition, actives largely listed as inhibitors | 140,000 tested, 0.17% active | AID 1671194;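 note: plate controls were DMSO cells for no effect and cell-free wells for full effect; nearly all actives have a fitted effect of over 45% in size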
NIH3T3 tox = NIH 3T3 cell cytotoxicity. NIH 3T3 viability, CellTiter-Glo ATP luminescence, 48-72 h. AID 1345082. 94,000 tested, 4.3% active. Potency, µM (doses to about 96.7 µM), for the others: top-dose activity change, negative = cytotoxicity, hits mostly inhibitors; note: % is set by controls: 0 for no effect and ±100 for the full control effect; nearly all actives have a fitted effect of over 55% in size
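ATP-dependent luminescence (CellTiter-Glo) served as the viability signal for NIH 3T3 cells treated with compound for 48 or 72 hr at 37 °C.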
HEK293 viab = counter-screen for SNCA expression inhibitors: cell viability; HEK-293-SNCA-luc viability, GF-AFC fluorescence, 24 h; Potency, µM (series often up to 57.1 µM), inactives show top-dose activity change, negative = cytotoxicity, hits mostly cytotoxic; 150,000 tested, 0.12% active; AID 1671193;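 note: 0% = DMSO-treated cells and -100% = medium-only wells without cells; nearly all actives have a fitted effect of over 30% in size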
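HEK-293-SNCA-luc cells (1500/well) plated 24 h, then exposed 24 h to a dilution series; GF-AFC added 30 min at 37C, fluorescence 405/540 nm; normalised to medium-only and DMSO wells, Hill fit.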
NPR1 antag = human Npr1 receptor antagonism; Potency, µM (doses to about 46.3 µM), without a hit: top-dose activity change, negative = inhibition, most hits filed as inhibitors; 76,000 tested, 1.6% active; HEK293 hNpr1 GloSensor cGMP, ANP-stimulated luminescence; P16066; calls by dose curve; note: % is set by controls: 0 for no effect and ±100 for the full control effect; nearly all actives have a fitted effect of over 60% in size
Target sequence (P16066 whole entry, looked up): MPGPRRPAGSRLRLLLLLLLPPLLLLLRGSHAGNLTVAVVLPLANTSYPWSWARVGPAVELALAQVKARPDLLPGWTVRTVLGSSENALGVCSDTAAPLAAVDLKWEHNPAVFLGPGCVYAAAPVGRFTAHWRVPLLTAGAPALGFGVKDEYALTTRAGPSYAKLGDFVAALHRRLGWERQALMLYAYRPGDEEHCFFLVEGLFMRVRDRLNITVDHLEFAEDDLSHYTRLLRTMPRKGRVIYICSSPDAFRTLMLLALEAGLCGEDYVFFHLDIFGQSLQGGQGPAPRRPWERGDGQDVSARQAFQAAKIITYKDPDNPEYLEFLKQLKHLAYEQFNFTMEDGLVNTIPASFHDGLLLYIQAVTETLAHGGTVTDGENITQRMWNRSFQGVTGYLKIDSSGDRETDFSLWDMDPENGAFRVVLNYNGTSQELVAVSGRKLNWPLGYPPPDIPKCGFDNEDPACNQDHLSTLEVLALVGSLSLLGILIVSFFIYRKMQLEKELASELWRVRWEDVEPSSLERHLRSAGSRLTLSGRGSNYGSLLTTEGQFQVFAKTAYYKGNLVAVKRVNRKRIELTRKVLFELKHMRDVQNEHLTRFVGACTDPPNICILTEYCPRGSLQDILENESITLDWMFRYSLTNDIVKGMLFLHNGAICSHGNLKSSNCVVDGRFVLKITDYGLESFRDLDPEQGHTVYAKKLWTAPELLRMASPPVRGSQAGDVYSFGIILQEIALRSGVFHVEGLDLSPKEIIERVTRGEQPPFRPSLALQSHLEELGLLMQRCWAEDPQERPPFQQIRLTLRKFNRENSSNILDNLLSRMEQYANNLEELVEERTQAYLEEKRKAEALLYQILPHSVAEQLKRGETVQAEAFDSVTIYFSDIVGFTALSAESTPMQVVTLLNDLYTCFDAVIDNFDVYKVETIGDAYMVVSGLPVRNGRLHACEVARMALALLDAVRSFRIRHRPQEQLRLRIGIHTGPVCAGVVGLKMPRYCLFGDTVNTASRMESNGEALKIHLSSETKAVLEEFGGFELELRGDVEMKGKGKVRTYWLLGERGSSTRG
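Compound pre-incubated 30 min at room temperature on GloSensor-loaded HEK293 cells stably carrying hNpr1 and the pGS-40F cGMP biosensor. Stimulation uses hNppA at 0.1 nM final; luminescence is taken at baseline and 20 min post-agonist.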
FLuc inh-1 = inhibitors of firefly (Photinus pyralis) luciferase; purified P. pyralis luciferase, luminescence, biochemical; AID 1347043; 76,000 tested, 2.5% active; Potency, µM (titrated, usually from 115 µM), most hits filed as inhibitors; note: % is set by controls: 0 for no effect and ±100 for the full control effect; nearly all actives have a fitted effect of over 65% in size
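Luminescence read by CCD imaging after purified firefly luciferase (10nM final) was added to substrate buffer holding 10uM D-luciferin and 10uM ATP, pH 7.5, pre-dosed with compound.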
HEK cytotox = kills HEK 293 cells. 94,000 tested, 6.6% active. Potency, µM (doses to about 115 µM), for the others: top-dose activity change, negative = cytotoxicity, hits mostly inhibitors. HEK 293 viability, ATP luminescence (CellTiter-Glo), 48-72 h; note: % is set by controls: 0 for no effect and ±100 for the full control effect; nearly all actives have a fitted effect of over 60% in size
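Luminescence from cellular ATP, measured with CellTiter-Glo, indicates HEK 293 viability. Cells plated at 250 cells/well are treated with compound for 48 or 72 hr at 37 degree Celsius before reagent addition.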
FLuc SDR -ATP = firefly luciferase binding stabilization, ATP absent; shares compounds with FLuc inh-1; Purified FLuc-C-HiBiT, Nano-Glo HiBiT luminescence, no ATP; 1,300 tested, 7.8% active; Potency, µM (titrated, usually from 32.7 µM), for the others: at the highest dose activation (signal gain), usual class: activators; note: nearly all actives have a fitted effect of over 55% in size
FLuc SDR ATP = binders stabilizing firefly luciferase, plus ATP | Potency, µM (series often up to 32.7 µM), for inactives: at the highest dose activation (gain of signal), usual class: activators | 1,300 tested, 8.7% active | shares compounds with FLuc inh-1 | purified FLuc-C-HiBiT + ATP, HiBiT complementation luminescence;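 note: signal reports ligand binding via conformational change of the enzyme rather than luciferase catalysis; % of control where 0% means no effect; nearly all actives have a fitted effect of over 55% in size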
FLuc inh-2 = firefly luciferase enzyme inhibition | purified FLuc-C-HiBiT enzyme, luciferin luminescence | 1,300 tested, 42% active | shares compounds with FLuc inh-1 | Potency, µM (doses to about 32.7 µM), for inactives: at the top dose activity change, negative = inhibition, actives largely listed as inhibitors | AID 1963320; note: % is set by controls: 0 for no effect and ±100 for the full control effect; nearly all actives have a fitted effect of over 70% in size
* hit, by the source's call; i = inactive; ? = inconclusive; · = not tested or not shown; [ ] = remark or other dose. An excerpt weighted towards active compounds, which were near 7.2% of everything screened. Unless noted, calls come from the whole dose curve; as a rule, active = well fitted curve in the direction sought with a large enough effect; inconclusive = small, poorly fitted or top-dose-only effect, or another doubt; inactive = no such curve, though single readings can be large; an effect the other way counts as inactive or inconclusive. Potency is the fitted concentration of half-maximal effect.

SMILES	SNCA expr inhib	NIH3T3 tox	HEK293 viab	NPR1 antag	FLuc inh-1	HEK cytotox	FLuc SDR -ATP	FLuc SDR ATP	FLuc inh-2
COC[C@@H]1CN(Cc2cccc(C(F)(F)F)c2)C[C@H]1C(=O)NC1CC1	0.1%	-19.3%	?	0.5%	i	?	·	·	·
CN(Cc1ccc2nccnc2c1)C(=O)c1cc(COc2ccc(F)cc2F)on1	28.3%	?	4.8%	-18.9%	?	?	·	·	·
O=C(NCc1ccc(F)cc1)c1ccc2nnc(-c3ccc(Cl)cc3)n2c1	19.4%	?	-2.7%	·	·	?	·	·	·
COc1cccc(CN2CCc3c(cc(C(=O)Nc4cc(OC)cc(OC)c4)n3C)C2)c1	42.5%	?	0.5%	6.9%	?	?	·	·	·
CC(C)N1C(=O)C2(CCCC2)C1C(=O)N(C)Cc1cccnc1 (configuration not stated)	5.3%	4.5%	4.5%	-0.1%	i	-5.8%	·	·	·
Cn1nc(C2CCCN(C(=O)c3ccco3)C2)n(C2CCCC2)c1=O (configuration not stated)	-15.9%	?	-9.8%	·	·	i	·	·	·
Cc1ccc2nc(-c3ccc(NC(=O)CSc4nnc(C)s4)cc3)sc2c1	·	·	·	·	·	·	16.4%	15.5%	0.624µM*
Nc1c(C(=O)Nc2ccc(C(=O)O)cc2)sc2nc3c(cc12)CCCC3	-22.9%	·	-8.0%	·	·	·	11.1µM*	0.248µM*	0.176µM*
O=C(c1ccc(Br)cc1)N1CCc2[nH]nc(C(=O)N3CCOCC3)c2C1	-11.9%	3.3%	5.7%	1.0%	i	2.7%	·	·	·
C[C@@H]1C(=O)O[C@H]2[C@H]1CC[C@@]1(C)Cc3sc(NCc4ccccc4)nc3[C@@H](C)[C@H]21	14.3%[87.6 µM]	?	-17.7%[87.6 µM]	?	3.55µM*	?	?	16.6%[49.3 µM]	7.18µM*
COc1ccc(-c2cc(C[C@H]3CNCC[C@H]3CC(=O)NCc3ccc(F)cc3)no2)cc1	-6.1%	?	11.4%	-13.8%	i	?	·	·	·
O=C(Nc1ccccc1)C1CCN(C(=O)c2ncn3c2COC(c2ccc(F)cc2)C3)CC1 (configuration not stated)	16.3%	-1.9%	3.0%	-7.3%	?	4.4%	·	·	·
O=C(NCc1ccco1)C1CCN(C(=O)c2ncn3c2COC(c2ccccc2)C3)CC1 (configuration not stated)	75.5%	0.4%	10.9%	-20.7%	5.01µM*	0.6%	15.3%	2.48µM*	2.48µM*
Cc1ccc(NC(=O)N2CCc3c(C(=O)NCCc4ccccn4)cccc32)cc1	?	?	-7.3%	-20.3%	5.62µM*	?	?	11.1µM*	4.42µM*
CCc1cccc(NC(=O)c2ccc3c(c2)N(CC)C2CCCCN2C3=O)c1 (configuration not stated)	?	?	?	0.0%	i	?	·	·	·
COc1ccc(Cl)cc1-c1cc2c(cn1)CN(Cc1cccnc1)CCN2	63.6%[87.6 µM]	?	0.0%[87.6 µM]	-6.2%[70.6 µM]	i	?	·	·	·
O=C(Nc1ccc(F)c(Cl)c1)N1CCCC(Cn2c(C3CC3)nc3cccnc32)C1 (configuration not stated)	-18.5%	?	-20.7%	-19.6%	i	?	·	·	·
COc1ccc(-c2cc(C[C@H]3CNCC[C@H]3CC(=O)NCCN3CCOCC3)no2)cc1	7.0%	-11.1%	2.1%	1.6%	i	-6.1%	·	·	·
O=C1c2cc(N3CCOCC3)nc(-c3cccc(CO)c3)c2CN1c1ccccc1	26.7%[87.6 µM]	-74.5%[138 µM]	-12.1%[87.6 µM]	0.5%[70.6 µM]	i	?	·	·	·
Cn1nc(C2CCNCC2)c2c(C(=O)NC3CC3)cc(C3CC3)nc21	?	-1.2%	-7.1%	·	·	0.3%	·	·	·
COc1ccc(-c2cc(N3CCCC(NC(=O)c4cccc(OC)c4)C3)n[nH]2)cc1 (configuration not stated)	4.2%	?	-28.8%	-24.8%	7.08µM*	25.1µM*	18.4%	16.4%	?
O=C(Cc1ccccc1)NC1CCCN(c2ccnc3ccnn23)C1 (configuration not stated)	5.8%	-8.9%	11.7%	·	·	?	·	·	·
Cc1cnc(C(=O)N2CCC(N3C(=O)C4(CCCC4)C3c3ccccc3)CC2)cn1 (configuration not stated)	-9.5%	-25.3%	-0.4%[12.5 µM]	6.2%	i	-23.4%	·	·	·
c1ccc(Cc2noc(-c3nc(-c4ccc5c(c4)OCO5)no3)n2)cc1	19.1%	-9.6%	-7.6%	2.8%	i	-7.8%	·	·	·
CN(C)CCNC(=O)c1cccc2c1CCN2C(=O)Nc1ccccc1	?	-4.3%	-14.8%	?	3.55µM*	?	17.1%	1.11µM*	0.7µM*
Cn1ncc2c(C(=O)NCc3ccccn3)cc(-c3cccc(C(F)(F)F)c3)nc21	-27.7%	?	-15.4%	·	·	?	·	·	·
COc1ccc2nc(-c3ccc(Oc4ccccc4)cc3)sc2c1	·	·	·	·	·	·	27.6%	?	11.1µM*
CN1CCC(NC(=O)C(C)(C)Oc2nn(Cc3ncccn3)c3ccccc23)CC1	·	·	·	·	·	·	14.1%[49.3 µM]	11.3%[49.3 µM]	-0.3%[49.3 µM]
Cc1ccc(S(=O)(=O)Nc2nc3c(s2)C[C@]2(C)CC[C@@H]4[C@H](OC(=O)[C@H]4C)[C@H]2[C@@H]3C)cc1	-13.5%	-23.5%	4.6%	-2.0%	?	-21.2%	·	·	·
CCCCNC(=O)c1cccc2c1CCN2C(=O)Nc1ccccc1	?	-24.9%	-6.6%	?	3.55µM*	?	24.0%	1.97µM*	1.57µM*

High-throughput results: PubChem, National Center for Advancing Translational Sciences (NCATS)
